# According to the supplement of paper PMC6555819:
# Key:
# Test in all cases: PBM binding z-score (relative to random genomic background probes); higher = stronger binding; sequences stand for … in GC…GCGATTGACAGCGTAGAATGAAGG
# [1] = tested on: FXR:RXRa (NR concentration 270 nM, RXRa partner concentration 90 nM)
# Summary of the method: (§1)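 Ligand-free nuclear receptor dimers were bound for 1 h to custom Agilent 4×180K protein-binding microarrays. Detection used antibodies against each partner (one per run). Binding z-scores rest on regression-normalized fluorescence, with random background probes as the reference.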
# [2] = tested on: LXRa:RXRa (NR concentration 270 nM, RXRa partner concentration 90 nM)
# Summary of the method: as §1
# [3] = tested on: LXRa homodimer (NR concentration 270 nM)
# Summary of the method: as §1
# [4] = tested on: LXRb:RXRa (NR concentration 270 nM, RXRa partner concentration 90 nM)
# Summary of the method: as §1
# [5] = tested on: LXRb homodimer (NR concentration 270 nM)
# Summary of the method: as §1
# [6] = tested on: PPARa:RXRa (NR concentration 270 nM, RXRa partner concentration 90 nM)
# Summary of the method: as §1
# [7] = tested on: PPARg:RXRa (NR concentration 180 nM, RXRa partner concentration 90 nM)
# Summary of the method: as §1
# [8] = tested on: PPARg:RXRa 270nM:90nM, anti-RXR (NR concentration 270 nM, RXRa partner concentration 90 nM)
# Summary of the method: as §1
# [9] = tested on: PPARg:RXRa 30nM:10nM, anti-RXR (NR concentration 30 nM, RXRa partner concentration 10 nM)
# Summary of the method: as §1
# [10] = tested on: PPARg:RXRa 90nM:30nM, anti-RXR (NR concentration 90 nM, RXRa partner concentration 30 nM)
# Summary of the method: as §1
# [11] = tested on: PPARg:RXRa DBDmut IVT, anti-RXR (DBD mutation: RXRa K156A/R161A, NR concentration 270 nM, RXRa partner concentration 90 nM)
# Summary of the method: as §1
# [12] = tested on: PPARg:RXRa IVT, anti-PPARg (NR concentration 270 nM, RXRa partner concentration 90 nM)
# Summary of the method: as §1
# [13] = tested on: PPARg DBDmut:RXRa IVT, anti-PPARg (DBD mutation: PPARg1 K132A/R137A, NR concentration 270 nM, RXRa partner concentration 90 nM)
# Summary of the method: as §1
# [14] = tested on: PPARg DBDmut IVT, anti-PPARg (DBD mutation: PPARg1 K132A/R137A, NR concentration 270 nM)
# Summary of the method: as §1
# [15] = tested on: PPARg homodimer (NR concentration 180 nM)
# Summary of the method: as §1
# [16] = tested on: PXR:RXRa (NR concentration 270 nM, RXRa partner concentration 90 nM)
# Summary of the method: as §1
# [17] = tested on: PXR homodimer (NR concentration 270 nM)
# Summary of the method: as §1
# [18] = tested on: RARa:RXR (NR concentration 270 nM, RXRa partner concentration 90 nM)
# Summary of the method: as §1
# [19] = tested on: RARa homodimer (NR concentration 270 nM)
# Summary of the method: as §1
# [20] = tested on: RARb:RXRa (NR concentration 270 nM, RXRa partner concentration 90 nM)
# Summary of the method: as §1
Sequence,PBM binding z-score [1],PBM binding z-score [2],PBM binding z-score [3],PBM binding z-score [4],PBM binding z-score [5],PBM binding z-score [6],PBM binding z-score [7],PBM binding z-score [8],PBM binding z-score [9],PBM binding z-score [10],PBM binding z-score [11],PBM binding z-score [12],PBM binding z-score [13],PBM binding z-score [14],PBM binding z-score [15],PBM binding z-score [16],PBM binding z-score [17],PBM binding z-score [18],PBM binding z-score [19],PBM binding z-score [20]
CATACAGGCTCAGCTAGGCCAGAGTAGGGACGGC,-0.48,-0.677,-0.674,-1.16,-0.846,-0.795,0.181,-0.549,-0.529,-0.694,-0.65,-0.492,0.0955,-0.224,0.112,-0.899,-0.356,-0.727,-0.19,-0.283
GATCGGAGGACAAGGTCAGAGCTTTGTCCGTAGA,1.55,1.42,-0.502,0.993,-1.3,2.42,1.07,2,-0.141,1.17,-0.00086,0.881,-0.747,-1.99,0.29,1.76,-0.362,2.03,-0.62,3.47
TCTTGTAGATCCACAGGAGGTTAAGAAAGATCGA,0.0862,1.26,-0.232,1.08,-0.363,1.05,-0.0307,1.43,2.66,1.83,1.11,0.557,0.829,0.516,-0.676,0.82,-0.22,1.22,0.176,0.506
CCTGCTAGGTCATGGTCTGCTAATCTACAGTATG,3.19,2.35,0.138,1.97,-0.218,3.4,2.18,3.48,1.08,2.49,4.68,3.6,0.818,-0.517,0.597,1.33,-0.00693,2.22,-0.00634,3.87
CCTACTGGGCCACGAACGGTCATTGATTCAGTGA,0.0231,1.38,0.691,-0.0702,-0.838,0.858,1.47,1.36,-0.262,0.515,5.64,4.88,-0.4,-0.69,0.254,-0.201,-0.435,0.0689,-0.329,1.42
CCTAGCAGGCCAGCGTCACTCAAGCATTTCGCTT,-0.634,-0.323,-0.436,-0.45,-0.612,-0.652,-0.466,-1.02,-1.25,-0.939,0.696,-0.171,-1.15,-1.61,-0.299,-0.806,-0.554,-0.721,-0.187,-0.122
GCTTACTGGTCAAAGGTTATAGCATGAATAGAAT,2.63,2.93,0.195,2.9,-0.146,4.95,8.22,7.6,6.04,7.95,1.14,3.37,1.09,1.11,0.856,3.18,0.438,4.53,0.553,2.54
